Test results reported in publication PMC5540273 (PLoS ONE, 2017).

Tested on: ABL1-nonphosphorylated
Conditions: concentration: 1 μM, replicates: in singlicate; n = 1
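Also: KINOMEscan kinase panel screen.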

SMILES | %Inh [%]
Cc1ccc(C(=O)N2CC[C@@H](O)C2)cc1-n1c(C)cc(OCc2ccc(F)cc2F)c(Br)c1=O | 92.1
c1ccc(Oc2ccc(Nc3ccnc4cc(-c5ccc(CNCCN6CCOCC6)o5)ccc34)cc2)nc1 [GW567145] | 78
CC(C)c1nc(-c2cccc(NS(=O)(=O)c3c(F)cccc3F)c2F)c(-c2ccnc(Nc3ccc(N4CCOCC4)nc3)n2)s1 [GSK2008607] | 99.8
c1ccc(-c2cnc3nccnn23)cc1 [AH20685] | 0
CCn1c(-c2nonc2N)nc2c(C#CC(C)(C)O)nc(OC[C@H](N)c3ccccc3)cc21 [GSK943949] | 0
CSc1cccc2c(-c3ccncn3)c(-c3ccc(F)cc3)nn12 [GW514786] | 0
FC(F)(F)c1ccc(/C=C/c2cncnc2Nc2ccc3[nH]c(Cc4ccccc4)nc3c2)cc1 [GW709199] | 35
C[C@@H](Oc1cc(-n2cnc3cc(-c4ccnc(NCCS(C)(=O)=O)c4)ccc32)sc1C(N)=O)c1ccccc1Cl [GSK907232] | 0
O=C(Nc1n[nH]c2cc(-c3ccoc3)ccc12)C1CC1 [SB-738481] | 25
CC(C)(C)c1ccc2nccc(Nc3cccc(O)c3)c2c1 [GW856795] | 86
Cl.Cl.NCC(NC(=O)c1cc(-c2ccccc2)c(-c2ccnc3[nH]ccc23)s1)c1ccccc1 (centres unmarked) [GSK1321561] | 89
CCc1ccc(-c2ccc3c(c2)-c2c(cnn2C)S(=O)(=O)N3C)cc1 | 7
Cl.Cl.NCC(NCc1ccc(-c2ccnc3[nH]ccc23)s1)c1ccccc1 (centres unmarked) [GSK1321565] | 0
Cl.NC(=O)c1cccc(Nc2nccc(Nc3ccc(Oc4c(Cl)cccc4Cl)c(Cl)c3)n2)c1 [GW659009] | 67
Cc1ccc(C)c(NC(=O)NC2CCN(c3ccnc(Nc4ccc(F)cc4)n3)C2)c1 (centres unmarked) [GSK1379720] | 0
COC(=O)Nc1nc2cc(Oc3ccc(NC(=O)Nc4cc(C(F)(F)F)ccc4F)cn3)ccc2[nH]1.Cl.Cl [GW681170] | 99.1

SMILES | %Inh [%]
Cn1cc(-c2[nH]c3cc(NC(=O)[C@H](N)C4CCCCC4)cc4c3c2C=NNC4=O)cn1 | 95.7
CCn1c(-c2nonc2N)nc2c(C#CC(C)(C)O)ncc(OCCCCN)c21.O=C(O)C(F)(F)F.O=C(O)C(F)(F)F [GSK507274] | 0
NCCCC(NC(=O)c1cc(Br)c(-c2ccnc3[nH]ccc23)s1)c1ccccc1.O=C(O)C(F)(F)F.O=C(O)C(F)(F)F (centres unmarked) [GSK1287544] | 0
Cc1ccc(C(=O)Nc2ccc(Nc3ccnc4cc(-c5nccs5)ccc34)cc2O)cc1.Cl [GW494702] | 57
CN(C)S(=O)(=O)c1cc(-c2ccc3nccc(-c4cccc(S(N)(=O)=O)c4)c3c2)cnc1N [GSK1669921] | 0
COc1ccc(Nc2nccc(NCCNC(=O)c3cc4ccccc4s3)n2)cc1 [GSK1379896] | 0
Cc1ccc(F)c(C(=O)Nc2cccc(-c3nn4ccccc4c3-c3ccnc(Nc4cccc(F)c4)n3)c2)c1F [GSK361061] | 26
Nc1n[nH]c2cnc(-c3ccccc3)cc12 [SB-642124] | 0
Cc1cccc(NC(=O)Nc2ccc(Oc3ncnc4ccn(C)c34)cc2)c1 | 33
COc1cc2c(cc1OCCN1CCNCC1)ncc1c3ccc(C#N)cc3[nH]c21 | 68
Fc1ccc(-c2ncn(C3CCNCC3)c2-c2ccnc(Oc3ccc(-c4ccccc4)cc3)n2)cc1 [SB-245391] | 1
CC(=O)Nc1nc2cnc(Nc3cc(NC(=O)c4cccc(C5(C#N)CC5)c4Cl)ccc3C)nc2s1 | 99
O=C(O)C(F)(F)F.O=C(O)C(F)(F)F.O=c1[nH]ccc2nc(N[C@@H]3CCCNC3)nc(Nc3ccc(S(=O)(=O)N4CCOCC4)cc3)c12 [GSK2177277] | 47
Oc1cc(Nc2ccnc3cc(I)ccc23)ccc1F [GW552771] | 99.1
COc1cccc(C(=O)Nc2cccc(Oc3ccc4nc(NC(=O)C5CC5)cn4n3)c2)c1 | 100
O=C(Nc1cccc(Oc2ccc3nc(NC(=O)C4CC4)cn3n2)c1)c1ccccc1C(F)(F)F | 100
